{"source": "PubChem BioAssay (EPA / NIEHS)", "key": {"[1]": {"biological_target": "human Adrenergic, Alpha 2A Receptor (Adra2A), ADRA2A (gene 150) (UniProt P08913)", "assay": "NVS_GPCR_hAdra2A: NovaScreen (NVS) G Protein-Coupled Receptor Assay for human Adrenergic, Alpha 2A Receptor (Adra2A) (AID 2283257)", "outline": "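Displacement of a specific radioligand from HT29 membrane protein was counted by filter scintillation after 1 h. Compounds were screened in duplicate at 25 uM, and actives were retested in concentration series. Fitting was positive-direction against DMSO.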"}, "[2]": {"biological_target": "human Adrenergic, Beta 1 Receptor (Adrb1), ADRB1 (gene 153) (UniProt P08588)", "sequence (P08588 whole entry, looked up)": "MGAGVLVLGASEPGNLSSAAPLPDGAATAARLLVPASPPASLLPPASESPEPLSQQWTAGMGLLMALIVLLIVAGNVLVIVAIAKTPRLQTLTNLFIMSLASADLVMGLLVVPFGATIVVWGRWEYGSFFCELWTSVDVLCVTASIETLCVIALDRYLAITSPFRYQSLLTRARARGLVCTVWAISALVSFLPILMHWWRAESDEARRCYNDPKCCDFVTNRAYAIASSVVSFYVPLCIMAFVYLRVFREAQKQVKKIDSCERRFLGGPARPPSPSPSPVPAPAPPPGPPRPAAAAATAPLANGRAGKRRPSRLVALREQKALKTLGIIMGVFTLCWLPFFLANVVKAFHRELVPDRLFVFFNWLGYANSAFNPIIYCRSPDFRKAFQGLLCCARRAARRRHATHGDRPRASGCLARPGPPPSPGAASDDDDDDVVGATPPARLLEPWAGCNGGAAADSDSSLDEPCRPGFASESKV", "assay": "NVS_GPCR_hAdrb1: NovaScreen (NVS) G Protein-Coupled Receptor Assay for human Adrenergic, Beta 1 Receptor (Adrb1) (AID 2283258)", "outline": "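Membranes/protein extracted from human neuroepithelioma cells, radioligand competition binding read by filtration and scintillation 2 h post-dose. Single 25 uM duplicate screen, then concentration-response follow-up; DMSO as negative control.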"}, "[3]": {"biological_target": "human Adrenergic, Alpha 2c Receptor (Adra2C), ADRA2C (gene 152) (UniProt P18825)", "sequence (P18825 whole entry, looked up)": "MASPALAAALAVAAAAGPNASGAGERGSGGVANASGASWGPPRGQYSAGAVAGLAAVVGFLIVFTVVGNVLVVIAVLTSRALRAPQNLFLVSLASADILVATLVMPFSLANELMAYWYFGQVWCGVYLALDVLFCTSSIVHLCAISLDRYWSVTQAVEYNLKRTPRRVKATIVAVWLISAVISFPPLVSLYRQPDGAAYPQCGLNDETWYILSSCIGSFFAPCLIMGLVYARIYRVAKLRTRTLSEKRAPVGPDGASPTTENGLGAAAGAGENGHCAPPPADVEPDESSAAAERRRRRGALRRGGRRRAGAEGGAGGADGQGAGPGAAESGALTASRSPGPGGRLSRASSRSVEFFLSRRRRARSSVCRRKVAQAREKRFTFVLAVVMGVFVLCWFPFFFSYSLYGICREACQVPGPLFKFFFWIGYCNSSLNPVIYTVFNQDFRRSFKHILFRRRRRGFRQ", "assay": "NVS_GPCR_hAdra2C: NovaScreen (NVS) G Protein-Coupled Receptor Assay for human Adrenergic, Alpha 2c Receptor (Adra2C) (AID 2283259)", "outline": "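Screened first in duplicate at 25 uM, with actives then run as concentration series. Membranes from Sf9 cells were exposed for 1 h, and displacement of radioligand was counted after filtration, using DMSO as baseline.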"}, "[4]": {"biological_target": "Beta-2 adrenergic receptor (Homo sapiens) (UniProt P07550)", "sequence (P07550 whole entry, looked up)": "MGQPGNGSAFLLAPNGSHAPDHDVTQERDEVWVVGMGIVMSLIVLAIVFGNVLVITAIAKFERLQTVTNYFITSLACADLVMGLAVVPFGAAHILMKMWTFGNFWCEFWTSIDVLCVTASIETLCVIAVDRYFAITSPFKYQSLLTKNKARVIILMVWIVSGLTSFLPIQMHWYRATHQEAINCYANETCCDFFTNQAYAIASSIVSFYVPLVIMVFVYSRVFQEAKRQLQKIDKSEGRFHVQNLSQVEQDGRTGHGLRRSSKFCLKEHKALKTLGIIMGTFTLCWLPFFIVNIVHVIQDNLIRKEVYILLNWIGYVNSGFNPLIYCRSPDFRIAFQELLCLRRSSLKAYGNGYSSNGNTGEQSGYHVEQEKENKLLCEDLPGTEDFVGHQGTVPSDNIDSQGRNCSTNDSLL", "assay": "NVS_GPCR_hAdrb2: NovaScreen (NVS) G Protein-Coupled Receptor Assay for human Adrenergic, Beta 2 Receptor (Adrb2) (AID 2283261)", "outline": "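Compounds screened in duplicate at 25 uM, then actives in concentration series. Human beta-2 receptor from CHO material, cell-free; radioligand displacement after 1 h measured by filtration and scintillation against DMSO baseline.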"}, "[5]": {"biological_target": "human Dopamine Receptor D2 (DRD2), DRD2 (gene 1813) (UniProt P14416)", "assay": "NVS_GPCR_hDRD2s: NovaScreen (NVS) G Protein-Coupled Receptor Assay for human Dopamine Receptor D2 (DRD2) (AID 2283266)", "outline": "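Test compound (25 uM, duplicate in the primary screen; concentration series at follow-up) competed with radioligand for human DRD2 in CHO-derived membrane protein. Filter-based scintillation counting was done 1.5 hours after dosing, with loss of signal analysed against DMSO.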"}, "[6]": {"biological_target": "human Leukotriene B4 Receptor 1 (LTB4-BLT1), LTB4R (gene 1241) (UniProt Q15722)", "sequence (Q15722 whole entry, looked up)": "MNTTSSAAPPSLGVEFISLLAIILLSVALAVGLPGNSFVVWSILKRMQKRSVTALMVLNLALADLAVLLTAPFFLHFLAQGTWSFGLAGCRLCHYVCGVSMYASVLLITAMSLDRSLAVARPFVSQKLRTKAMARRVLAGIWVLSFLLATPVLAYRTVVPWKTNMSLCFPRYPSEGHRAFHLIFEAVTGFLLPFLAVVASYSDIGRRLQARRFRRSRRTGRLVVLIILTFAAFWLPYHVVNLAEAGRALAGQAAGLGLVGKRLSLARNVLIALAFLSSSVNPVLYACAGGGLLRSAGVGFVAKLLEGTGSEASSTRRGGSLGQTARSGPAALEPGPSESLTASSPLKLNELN", "assay": "NVS_GPCR_hLTB4_BLT1: NovaScreen (NVS) G Protein-Coupled Receptor Assay for human Leukotriene B4 Receptor 1 (LTB4-BLT1) (AID 2283271)", "outline": "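Cell-free human neutrophil receptor preparation, 1 h exposure, radioligand binding read by filter scintillation counting. Single 25 uM duplicate screen, then concentration series topping at 50 uM; binding loss scored against DMSO baseline.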"}, "[7]": {"biological_target": "human Muscarinic, M4 Receptor, CHRM4 (gene 1132) (UniProt P08173)", "assay": "NVS_GPCR_hM4: NovaScreen (NVS) G Protein-Coupled Receptor Assay for human Muscarinic, M4 Receptor (AID 2283274)", "outline": "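Filter-based scintillation counting of radioligand bound to CHO-expressed human M4 preparations after 1 h; loss of signal fitted versus DMSO. Initial duplicate testing at 25 uM, concentration-response follow-up for actives.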"}, "[8]": {"biological_target": "Muscarinic acetylcholine receptor M5 (Homo sapiens) (UniProt P08912)", "assay": "NVS_GPCR_hM5: NovaScreen (NVS) G Protein-Coupled Receptor Assay for human Muscarinic, M5 Receptor (AID 2283275)", "outline": "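Chemicals passing a primary duplicate screen at 25 uM were run as singleton concentration series, maximum 50 uM. Displacement of a specific radioligand from CHO-extracted receptor was read by filter scintillation after 1 h, relative to DMSO.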"}, "[9]": {"biological_target": "human Neurokinin, NK2 Receptor, TACR2 (gene 6865) (UniProt P21452)", "sequence (P21452 whole entry, looked up)": "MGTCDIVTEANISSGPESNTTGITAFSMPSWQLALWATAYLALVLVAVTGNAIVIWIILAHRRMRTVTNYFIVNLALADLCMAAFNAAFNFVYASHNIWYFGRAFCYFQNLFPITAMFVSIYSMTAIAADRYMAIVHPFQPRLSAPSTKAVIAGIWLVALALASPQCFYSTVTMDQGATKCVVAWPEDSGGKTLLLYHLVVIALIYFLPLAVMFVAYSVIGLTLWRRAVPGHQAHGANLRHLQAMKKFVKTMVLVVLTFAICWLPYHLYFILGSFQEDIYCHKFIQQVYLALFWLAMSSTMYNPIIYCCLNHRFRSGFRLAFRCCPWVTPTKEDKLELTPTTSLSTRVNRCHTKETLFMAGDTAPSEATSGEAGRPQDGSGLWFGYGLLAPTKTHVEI", "assay": "NVS_GPCR_hNK2: NovaScreen (NVS) G Protein-Coupled Receptor Assay for human Neurokinin, NK2 Receptor (AID 2283278)", "outline": "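Filter-based scintillation counting measured radioligand bound to receptor extracted from CHO cells, 4 hours after compound addition. Chemicals screened first at 25 uM in duplicate, with actives retested in concentration series relative to DMSO.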"}, "[10]": {"biological_target": "human Opioid Receptor Delta 1 (Opiate D1), OPRD1 (gene 4985) (UniProt P41143)", "sequence (P41143 whole entry, looked up)": "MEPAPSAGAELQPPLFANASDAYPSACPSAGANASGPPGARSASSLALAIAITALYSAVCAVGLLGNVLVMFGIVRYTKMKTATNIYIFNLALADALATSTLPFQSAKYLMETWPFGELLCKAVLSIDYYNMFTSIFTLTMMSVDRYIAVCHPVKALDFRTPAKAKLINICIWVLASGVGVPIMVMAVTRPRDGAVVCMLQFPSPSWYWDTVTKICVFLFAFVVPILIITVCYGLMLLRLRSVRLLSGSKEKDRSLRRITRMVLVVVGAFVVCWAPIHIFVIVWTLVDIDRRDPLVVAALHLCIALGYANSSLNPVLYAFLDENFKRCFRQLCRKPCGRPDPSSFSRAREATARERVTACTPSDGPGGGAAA", "assay": "NVS_GPCR_hOpiate_D1: NovaScreen (NVS) G Protein-Coupled Receptor Assay for human Opioid Receptor Delta 1 (Opiate D1) (AID 2283280)", "outline": "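Membrane preparations from CHO cells bearing the human receptor were incubated 1 h with test chemical, and bound radioligand was counted after filtration. Actives from 25 uM duplicate screening were retested in concentration-response.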"}, "[11]": {"biological_target": "human Adenosine A2a Receptor (AdoRA2a), ADORA2A (gene 135) (UniProt P29274)", "sequence (P29274 whole entry, looked up)": "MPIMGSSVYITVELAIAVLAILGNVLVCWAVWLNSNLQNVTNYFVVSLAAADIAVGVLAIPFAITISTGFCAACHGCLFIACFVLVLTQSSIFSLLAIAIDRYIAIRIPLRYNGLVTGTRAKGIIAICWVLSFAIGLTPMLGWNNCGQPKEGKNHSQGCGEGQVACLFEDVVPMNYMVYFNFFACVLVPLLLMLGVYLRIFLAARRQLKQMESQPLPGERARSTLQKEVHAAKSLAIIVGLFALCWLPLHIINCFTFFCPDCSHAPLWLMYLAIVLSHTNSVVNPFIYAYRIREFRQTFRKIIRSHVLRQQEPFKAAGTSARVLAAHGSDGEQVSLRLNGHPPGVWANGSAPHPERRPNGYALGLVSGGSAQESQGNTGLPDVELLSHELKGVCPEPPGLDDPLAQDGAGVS", "assay": "NVS_GPCR_hAdoRA2a: NovaScreen (NVS) G Protein-Coupled Receptor Assay for human Adenosine A2a Receptor (AdoRA2a) (AID 2283256)", "outline": "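Compounds screened in duplicate at 25 uM, with actives followed up in concentration series, for displacement of a radioligand from HEK293-derived receptor protein. Bound counts read by filter scintillation at 1.5 hours, DMSO as baseline.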"}, "[12]": {"biological_target": "Muscarinic acetylcholine receptor M2 (Homo sapiens) (UniProt P08172)", "sequence (P08172 whole entry, looked up)": "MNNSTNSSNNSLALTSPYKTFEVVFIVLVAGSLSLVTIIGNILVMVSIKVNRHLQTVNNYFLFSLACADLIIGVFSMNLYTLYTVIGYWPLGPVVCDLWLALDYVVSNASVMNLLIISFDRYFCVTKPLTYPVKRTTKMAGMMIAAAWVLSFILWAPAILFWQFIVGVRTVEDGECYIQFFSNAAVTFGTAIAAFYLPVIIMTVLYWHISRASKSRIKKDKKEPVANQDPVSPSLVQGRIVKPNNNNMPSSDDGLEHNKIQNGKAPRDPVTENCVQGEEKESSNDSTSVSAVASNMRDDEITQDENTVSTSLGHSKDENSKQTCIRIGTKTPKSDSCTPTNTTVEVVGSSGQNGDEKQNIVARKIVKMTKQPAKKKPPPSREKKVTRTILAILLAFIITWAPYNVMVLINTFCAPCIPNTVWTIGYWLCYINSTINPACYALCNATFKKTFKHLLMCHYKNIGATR", "assay": "NVS_GPCR_hM2: NovaScreen (NVS) G Protein-Coupled Receptor Assay for human Muscarinic, M2 Receptor (AID 2283273)", "outline": "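Radioligand competition binding, cell-free, receptor from CHO; 1 h incubation; scintillation detection. Primary testing at 25 uM in duplicate.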"}, "[13]": {"biological_target": "human Thromboxane A2 Receptor (TXA2), TBXA2R (gene 6915) (UniProt P21731)", "sequence (P21731 whole entry, looked up)": "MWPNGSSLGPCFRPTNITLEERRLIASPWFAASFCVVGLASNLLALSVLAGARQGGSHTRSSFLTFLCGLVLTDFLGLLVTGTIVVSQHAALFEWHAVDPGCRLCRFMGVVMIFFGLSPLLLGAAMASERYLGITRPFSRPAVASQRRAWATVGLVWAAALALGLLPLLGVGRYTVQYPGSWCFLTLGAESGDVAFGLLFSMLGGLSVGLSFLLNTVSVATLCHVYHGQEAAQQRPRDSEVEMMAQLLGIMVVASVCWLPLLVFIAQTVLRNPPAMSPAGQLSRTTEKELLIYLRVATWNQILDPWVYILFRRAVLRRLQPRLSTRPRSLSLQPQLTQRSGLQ", "assay": "NVS_GPCR_hTXA2: NovaScreen (NVS) G Protein-Coupled Receptor Assay for human Thromboxane A2 Receptor (TXA2) (AID 2283282)", "outline": "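Human platelet-derived receptor preparation incubated with test chemical and radiolabelled ligand for 1 hour, cell-free. Bound label was separated by filtration and counted; displacement relative to DMSO controls gave activity, screened at 25 uM, then titrated.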"}, "[14]": {"biological_target": "human Dopamine Receptor D4.4 (DRD4.4), DRD4 (gene 1815) (UniProt P21917)", "assay": "NVS_GPCR_hDRD4.4: NovaScreen (NVS) G Protein-Coupled Receptor Assay for human Dopamine Receptor D4.4 (DRD4.4) (AID 2283264)", "outline": "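Filter-binding assay with a tritiated or iodinated ligand, cell-free receptor prepared from CHO, 1 hour. Loss of bound radioactivity versus DMSO; single 25 uM duplicate screen, then concentration-response for actives.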"}, "[15]": {"biological_target": "human Histamine 1 Receptor (H1), HRH1 (gene 3269) (UniProt P35367)", "sequence (P35367 whole entry, looked up)": "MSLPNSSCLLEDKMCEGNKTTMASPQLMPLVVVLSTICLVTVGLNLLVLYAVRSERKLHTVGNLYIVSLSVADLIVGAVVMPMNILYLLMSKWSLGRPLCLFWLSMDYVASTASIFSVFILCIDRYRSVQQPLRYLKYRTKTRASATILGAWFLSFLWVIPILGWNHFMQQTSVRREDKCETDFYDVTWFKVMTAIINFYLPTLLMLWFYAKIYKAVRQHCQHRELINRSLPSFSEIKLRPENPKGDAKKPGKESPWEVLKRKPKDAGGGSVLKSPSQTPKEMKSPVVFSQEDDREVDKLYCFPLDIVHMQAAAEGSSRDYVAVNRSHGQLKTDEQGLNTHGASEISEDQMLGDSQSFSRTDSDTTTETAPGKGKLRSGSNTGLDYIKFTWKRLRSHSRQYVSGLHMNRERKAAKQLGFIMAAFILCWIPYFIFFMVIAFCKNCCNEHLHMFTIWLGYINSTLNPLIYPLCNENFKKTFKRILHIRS", "assay": "NVS_GPCR_hH1: NovaScreen (NVS) G Protein-Coupled Receptor Assay for human Histamine 1 Receptor (H1) (AID 2283268)", "outline": "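Filter-based scintillation detection of radioligand binding to human H1, 1 h incubation; chemicals screened in duplicate at 25 uM, then concentration-response; signal loss relative to DMSO taken as activity.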"}, "[16]": {"biological_target": "human Purinergic Receptor P2Y, P2RY1 (gene 5028) (UniProt P47900)", "sequence (P47900 whole entry, looked up)": "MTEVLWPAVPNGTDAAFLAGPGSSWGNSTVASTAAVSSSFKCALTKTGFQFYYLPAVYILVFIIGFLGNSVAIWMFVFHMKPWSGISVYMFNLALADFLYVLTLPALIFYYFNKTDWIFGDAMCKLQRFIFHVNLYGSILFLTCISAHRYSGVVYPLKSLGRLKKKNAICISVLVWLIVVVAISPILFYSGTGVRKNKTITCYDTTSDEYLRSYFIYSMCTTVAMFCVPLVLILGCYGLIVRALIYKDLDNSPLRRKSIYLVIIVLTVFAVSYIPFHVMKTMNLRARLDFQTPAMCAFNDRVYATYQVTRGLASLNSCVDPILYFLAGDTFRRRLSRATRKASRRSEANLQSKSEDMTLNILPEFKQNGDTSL", "assay": "NVS_GPCR_hPY2: NovaScreen (NVS) G Protein-Coupled Receptor Assay for human Purinergic Receptor P2Y (AID 2283281)", "outline": "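Filtration scintillation readout of radioligand displacement on U937 extract, measured 1 h post-dosing. Single 25 uM duplicate screen, then singleton concentration series to 50 uM for chemicals passing threshold; DMSO as baseline.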"}}, "note": "Several values for one entry are separate records, joined by “and”; a condition that tells them apart may be missing. Equal entries are not always repeated. Inconclusive results are not listed. A structure can be active in one record and inactive in another. Activity calls are given as the source filed them. Rule for the calls: active = hit-call score of the fitted dose curve at least 0.9, where 1 is the maximum; inconclusive = response in the unintended direction; inactive = score below 0.9.", "data": [{"smiles": "N=C(N)c1ccc(OCCCCCOc2ccc(C(=N)N)cc2)cc1", "values": [{"measurement": "AC50", "setting": "[1]", "value": "23.2 µM (active)"}, {"measurement": "AC50", "setting": "[2]", "value": "20.4 µM (active)"}, {"measurement": "AC50", "setting": "[3]", "value": "7.57 µM (active)"}, {"measurement": "AC50", "setting": "[4]", "value": "21.9 µM (active)"}, {"measurement": "outcome", "setting": "[5]", "value": "inactive"}, {"measurement": "outcome", "setting": "[6]", "value": "inactive"}, {"measurement": "AC50", "setting": "[7]", "value": "2.83 µM (active)"}, {"measurement": "AC50", "setting": "[8]", "value": "8.19 µM (active)"}, {"measurement": "outcome", "setting": "[9]", "value": "inactive"}, {"measurement": "AC50", "setting": "[10]", "value": "8.49 µM (active)"}]}, {"smiles": "CC(C)(C)c1ccc(O)c(O)c1", "values": [{"measurement": "AC50", "setting": "[9]", "value": "16 µM (active)"}, {"measurement": "outcome", "setting": "[9]", "value": "inactive"}]}, {"smiles": "CCCCCc1ccc(O)cc1", "values": [{"measurement": "outcome", "setting": "[9]", "value": "inactive"}]}, {"smiles": "CN(C)c1ccc(C(=C2C=CC(=[N+](C)C)C=C2)c2ccccc2)cc1", "values": [{"measurement": "outcome", "setting": "[11]", "value": "inactive"}, {"measurement": "AC50", "setting": "[12]", "value": "4.03 µM (active) and 2.32 µM (active)"}, {"measurement": "AC50", "setting": "[9]", "value": "5.94 µM (active) and 1.63 µM (active)"}, {"measurement": "AC50", "setting": "[13]", "value": "12.5 µM (active)"}, {"measurement": "outcome", "setting": "[13]", "value": "inactive"}]}, {"smiles": "NS(=O)(=O)O", "values": [{"measurement": "outcome", "setting": "[13]", "value": "inactive"}]}, {"smiles": "O=C1OC2(c3ccccc31)c1cc(I)c(O)c(I)c1Oc1c2cc(I)c(O)c1I", "values": [{"measurement": "AC50", "setting": "[9]", "value": "1.78 µM (active)"}, {"measurement": "AC50", "setting": "[13]", "value": "1.24 µM (active)"}]}, {"smiles": "CCCCCCCCCCCCOS(=O)(=O)O", "values": [{"measurement": "AC50", "setting": "[3]", "value": "16.4 µM (active)"}, {"measurement": "AC50", "setting": "[14]", "value": "25 µM (active)"}, {"measurement": "outcome", "setting": "[15]", "value": "inactive"}, {"measurement": "AC50", "setting": "[10]", "value": "18.6 µM (active)"}, {"measurement": "outcome", "setting": "[16]", "value": "inactive"}, {"measurement": "AC50", "setting": "[13]", "value": "7.92 µM (active)"}]}, {"smiles": "CC1=NN(c2ccccc2)C(=O)C1", "values": [{"measurement": "outcome", "setting": "[13]", "value": "inactive"}]}, {"smiles": "C=Cc1ccc(O)c(OC)c1", "values": [{"measurement": "outcome", "setting": "[13]", "value": "inactive"}]}, {"smiles": "CCCCC=O", "values": [{"measurement": "outcome", "setting": "[16]", "value": "inactive"}]}]}
